Results from PubChem BioAssay AID720597 (Broad Institute, 2013).
Potency and affinity values are given separately. The source made the active and inactive calls.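 The calls were made as follows: active = fitted half-maximal dose no more than twice the top valid tested dose, for compounds that lower signal; inconclusive = fit invalid, or curve flat with activity between -70 and -30; inactive = potency past limit, curve flat within ±30, or signal increasing.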

molecular target: NAD-dependent protein deacylase sirtuin-5, mitochondrial (Homo sapiens) (UniProt Q9NXA8); experiment: blockers of sirtuin-5 peptide desuccinylation – biochemical, fluorescence imaging, cherry-pick, set 6, dose response (AID 720597); settings: Purified SirT5, succinyl-peptide-AMC/trypsin fluorescence; series mostly up to 15 µM;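 also: lower AMC signal can also come from blocking the trypsin step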
Sequence (Q9NXA8 whole entry, looked up): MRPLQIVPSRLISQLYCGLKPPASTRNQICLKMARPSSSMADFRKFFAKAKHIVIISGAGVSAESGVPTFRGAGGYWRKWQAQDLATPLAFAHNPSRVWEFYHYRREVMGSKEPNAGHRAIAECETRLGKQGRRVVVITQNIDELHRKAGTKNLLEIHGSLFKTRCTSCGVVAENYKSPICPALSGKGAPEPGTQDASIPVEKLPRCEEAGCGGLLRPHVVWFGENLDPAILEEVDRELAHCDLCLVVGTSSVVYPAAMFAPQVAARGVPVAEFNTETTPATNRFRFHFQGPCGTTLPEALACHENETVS

outcome, inactive:
Cc1ccc(S(=O)(=O)N(C)C[C@H]2OCCCC[C@@H](C)Oc3ccc(NS(=O)(=O)c4ccc(Cl)cc4)cc3C(=O)N([C@H](C)CO)C[C@H]2C)cc1, COc1cccc(-c2ccc3c(c2)[C@@H]2[C@@H](CCN2C(=O)c2ccccc2F)[C@H](CO)N3C)c1, C[C@@H]1CN([C@H](C)CO)C(=O)c2cccc(NC(=O)Nc3ccc(C(F)(F)F)cc3)c2O[C@H]1CN(C)C(=O)Nc1cccc2ccccc12, C[C@H]1CN([C@@H](C)CO)C(=O)Cc2cc(NC(=O)CCCCCC(=O)Nc3ccccc3N)ccc2O[C@H]1CN(C)Cc1ccc(Oc2ccccc2)cc1, CO[C@H]1CN(C)C(=O)c2cc(NC(C)=O)ccc2OC[C@H](C)N(S(=O)(=O)c2cn(C)cn2)C[C@H]1C, CC(C)C#Cc1cnc2c(c1)C(=O)N([C@@H](C)CO)C[C@H](C)[C@H](CN(C)C(=O)c1ccccc1)O2, COc1ccccc1C(=O)Nc1ccc2c(c1)C(=O)N(C)[C@H]1CC[C@H](CC(=O)Nc3cccc(C(C)C)c3)O[C@@H]1CO2, CCCNC(=O)N1CC2(C1)[C@H](c1ccccc1)[C@H](CO)N2Cc1cccc(F)c1, C[C@H](O)C#Cc1ccc2c(c1)O[C@H](CN(C)Cc1ccc(-c3ccccc3)cc1)[C@@H](C)CN([C@@H](C)CO)S2(=O)=O, C[C@@H]1CN([C@H](C)CO)C(=O)c2cccc(NC(=O)c3nc4ccccc4s3)c2O[C@@H]1CN(C)C(=O)NC1CCCCC1, C[C@H](CO)N1C[C@H](C)[C@@H](CN(C)S(=O)(=O)c2ccccc2F)Oc2cc(C#Cc3cccc(F)c3)ccc2S1(=O)=O, O=C(NC1CCCC1)N[C@@H]1CC[C@H](CC(=O)N2CCOCC2)O[C@H]1CO, COc1ccc(NC(=O)Nc2ccc3c(c2)C(=O)N([C@@H](C)CO)C[C@H](C)[C@@H](CN(C)Cc2ccccc2)OCCCC[C@H](C)O3)cc1, Cc1noc(C)c1NC(=O)Nc1cccc2c1O[C@@H](CN(C)Cc1ccc(Oc3ccccc3)cc1)[C@H](C)CN([C@@H](C)CO)C2=O, C[C@H]1CN([C@@H](C)CO)S(=O)(=O)c2ccc(C#Cc3ccc(F)cc3)cc2O[C@@H]1CN(C)S(C)(=O)=O, CC(C)CC#Cc1ccc2c(c1)O[C@@H](CN(C)S(=O)(=O)c1cccc(F)c1)[C@@H](C)CN([C@H](C)CO)S2(=O)=O, O=C(Nc1cc(F)ccc1F)N1CCCCN2[C@H](CO)[C@H](c3ccc(-c4ccccc4)cc3)[C@H]2C1, O=S(=O)(NC[C@@H]1CC[C@H]2[C@H](CN2Cc2cccc(-c3ccccn3)c2)O1)c1ccccc1, Cc1ccc(-c2ccc(C3[C@@H]4CN(S(=O)(=O)c5cccc(C)c5)C[C@H]3N4)cc2)cc1 (some centres undefined), COc1ccccc1NC(=O)N[C@H]1CC[C@H](CCNC(=O)c2ccc3c(c2)OCO3)O[C@@H]1CO, C[C@H]1CN([C@@H](C)CO)C(=O)c2cc(NC(=O)CCCCCC(=O)Nc3ccccc3N)ccc2O[C@H]1CN(C)Cc1ccc(Cl)c(Cl)c1, Cc1ccc(S(=O)(=O)Nc2ccc3c(c2)C(=O)N([C@H](C)CO)C[C@H](C)[C@@H](CN(C)Cc2ccc(Cl)c(Cl)c2)OCCCC[C@H](C)O3)cc1, C[C@H]1CN([C@@H](C)CO)S(=O)(=O)c2ccc(/C=C/c3ccccc3)cc2O[C@@H]1CN(C)C(=O)NC1CCCC1, C[C@H]1CN([C@@H](C)CO)C(=O)Cc2cc(NC(=O)Nc3ccc(F)cc3)ccc2O[C@@H]1CN(C)C, COc1cccc(NC(=O)N(C)C[C@@H]2Oc3cc(C#Cc4ccccc4)ccc3S(=O)(=O)N([C@H](C)CO)C[C@H]2C)c1, COCC#Cc1cnc2c(c1)C(=O)N([C@@H](C)CO)C[C@@H](C)[C@@H](CN(C)C(=O)c1ccc(F)cc1)O2, C[C@H](CO)N1C[C@H](C)[C@H](CN(C)S(=O)(=O)c2ccc(F)cc2)Oc2cc(C3=CCCCC3)ccc2S1(=O)=O, C/C=C/c1ccc([C@@H]2[C@H](CO)N(CC3CC3)C23CN(S(=O)(=O)CC)C3)cc1, Cc1ccc(-c2ccc3c(c2)O[C@@H](CN(C)Cc2ccccn2)[C@H](C)CN([C@@H](C)CO)S3(=O)=O)cc1
